Assay outcomes from PubChem.
A selection: hits, their analogues and other compounds. The true share with any hit is near 1.3%.
Gli-Sufu block = antagonists of Gli-Sufu signaling | AID 588413 | inhibition, % at 5 µM | hit rate 0.74% among 340,000 | Sufu-KO-LIGHT fibroblasts, Gli luciferase reporter luminescence;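 active = inhibition above about 55%, limit read from the data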;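 note: 0% = DMSO-treated cells and 100% = wells with medium but no cells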
NCOA1 inh = human NCOA1 inhibition; HEK293 GAL4-SRC1 luciferase reporter, luminescence; inhibition, % at 3.6 µM; hit rate 0.12% among 360,000;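 active = inhibition above the campaign mean plus 3 SD, with each screening campaign given its own cutoff, cut at about 60% in these data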;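 note: 0% = DMSO treated cells and 100% = gossypol at 36 µM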
NCOA2 inhibitor = inhibits human steroid receptor coactivator 2; Q15596; HEK293 GAL4-SRC2 luciferase reporter, luminescence; inhibition, % at 9 µM; hit rate 0.17% among 370,000; AID 651957;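 active = inhibition above the mean inhibition of all tested compounds plus 3 SD, set per campaign, cut at about 52% in these data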;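 note: 0% = DMSO treated cells and 100% = cells given Gossypol at 36 µM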
LRH-1 inv ag = suppresses constitutive activity of human LRH-1; inhibition, % at 3.6 µM; hit rate 0.13% among 360,000; HEK293T StAR-luciferase reporter, LRH-1 transfected, 24 h; O00482;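 active = inhibition above the mean inhibition of all tested compounds plus 3 SD, cut at about 73% in these data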;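 note: 0% = DMSO wells and 100% = reporter-only cells lacking LRH-1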
SRC3 inh = inhibits human SRC3 coactivator; Q9Y6Q9; HEK293 GAL4-SRC3 luciferase reporter, luminescence; inhibition, % at 3.6 µM; hit rate 0.17% among 360,000;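 active = inhibition above a per-campaign cutoff, the mean of all compounds plus 3 SD, cut at about 60% in these data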;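 note: 0% = DMSO-treated cells and 100% = gossypol-treated cells at 36 µM; higher means less SRC3-driven luciferase light from the GAL4 reporter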
Target sequence (Q9Y6Q9 whole entry, looked up, the tested form may be a part): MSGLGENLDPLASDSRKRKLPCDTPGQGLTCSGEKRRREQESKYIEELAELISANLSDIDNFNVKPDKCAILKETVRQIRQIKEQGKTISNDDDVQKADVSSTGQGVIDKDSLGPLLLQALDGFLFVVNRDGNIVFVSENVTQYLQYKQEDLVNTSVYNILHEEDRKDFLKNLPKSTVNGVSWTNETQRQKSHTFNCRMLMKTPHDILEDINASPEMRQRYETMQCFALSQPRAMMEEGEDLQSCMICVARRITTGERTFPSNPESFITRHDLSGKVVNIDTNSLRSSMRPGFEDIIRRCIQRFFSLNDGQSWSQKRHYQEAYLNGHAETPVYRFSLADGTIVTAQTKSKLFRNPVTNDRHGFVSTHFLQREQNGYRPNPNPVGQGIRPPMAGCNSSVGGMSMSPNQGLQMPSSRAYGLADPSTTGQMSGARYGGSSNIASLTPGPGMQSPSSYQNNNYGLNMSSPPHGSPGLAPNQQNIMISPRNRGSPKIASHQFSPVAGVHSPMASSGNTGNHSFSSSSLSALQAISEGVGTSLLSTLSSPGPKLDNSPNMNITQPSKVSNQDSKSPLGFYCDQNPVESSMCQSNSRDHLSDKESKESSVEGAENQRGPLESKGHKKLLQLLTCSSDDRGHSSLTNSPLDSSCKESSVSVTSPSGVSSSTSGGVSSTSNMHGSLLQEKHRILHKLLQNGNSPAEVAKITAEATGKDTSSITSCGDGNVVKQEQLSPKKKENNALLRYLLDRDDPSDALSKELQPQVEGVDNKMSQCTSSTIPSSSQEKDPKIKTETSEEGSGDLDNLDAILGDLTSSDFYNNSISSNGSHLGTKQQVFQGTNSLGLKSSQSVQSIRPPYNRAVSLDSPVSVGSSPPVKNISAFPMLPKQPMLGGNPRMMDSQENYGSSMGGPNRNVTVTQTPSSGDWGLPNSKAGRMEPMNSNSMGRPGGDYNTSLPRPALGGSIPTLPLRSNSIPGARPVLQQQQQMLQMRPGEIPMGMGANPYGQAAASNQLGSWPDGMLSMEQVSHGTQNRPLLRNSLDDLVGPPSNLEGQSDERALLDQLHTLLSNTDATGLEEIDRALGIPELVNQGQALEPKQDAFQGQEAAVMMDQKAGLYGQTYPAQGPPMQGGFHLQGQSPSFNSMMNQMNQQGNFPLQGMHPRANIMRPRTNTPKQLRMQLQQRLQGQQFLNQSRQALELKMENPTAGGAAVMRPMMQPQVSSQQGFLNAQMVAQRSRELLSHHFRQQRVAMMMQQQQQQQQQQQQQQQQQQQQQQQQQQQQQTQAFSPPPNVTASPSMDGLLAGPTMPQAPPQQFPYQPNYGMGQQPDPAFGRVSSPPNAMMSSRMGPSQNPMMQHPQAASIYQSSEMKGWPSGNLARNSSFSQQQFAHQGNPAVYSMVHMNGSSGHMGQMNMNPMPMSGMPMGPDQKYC
COUP-TFII inh = NR2F2 (human) inhibition, primary screen. P24468. HEK293T NGFI-A luciferase reporter, luminescence. inhibition, % at 8.6 µM. hit rate 0.7% among 370,000;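 active = inhibition above a per-plate cutoff, mean inhibition of test wells between control levels plus 3 SD, cut at about 38% in these data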;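 note: cells cotransfected with COUP-TFII expression vector driving the NGFI-A reporter; 0% = median of COUP-TF2 test wells and 100% = reporter-only cells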
Gal4-VP16 ctr = counter-screen for COUP-TFII antagonists: inhibitors of VP16; shares compounds with COUP-TFII inh; HEK293 Gal4-VP16 luciferase reporter, luminescence; inhibition, % at 8.5 µM; hit rate 25% among 2,500; AID 687007; in the data active = inhibition above about 13%
COUP-TFII conf = COUP-TFII (NR2F2) inhibition, confirmation assay; shares compounds with COUP-TFII inh; HEK293 NGFI-A luciferase reporter, luminescence; inhibition, % at 8.5 µM; hit rate 45% among 2,500; AID 687008;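 active = mean inhibition over three repeats above a set limit taken from the earlier primary screen, cut at about 38% in these data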;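 note: 100% = cells given the luciferase reporter alone without the COUP-TF2 vector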
An asterisk follows results filed as active.

`COC(=O)c1cnn(-c2ccc(F)cc2F)c1/C=N/NC(=S)Nc1ccccc1` gave COUP-TFII inh 48.0*, Gal4-VP16 ctr -7.8 and COUP-TFII conf 10.1.
`CC(=O)C1=NN(c2ccccc2)C(c2ccc3c(c2)OCO3)N1c1ccccc1` (stereo not drawn) gave Gli-Sufu block 14.3, NCOA1 inh -16.4, NCOA2 inhibitor -3.2, LRH-1 inv ag -11.2, SRC3 inh -4.6 and COUP-TFII inh -6.0.
For C=C1C(=O)[C@]23C[C@H]1CC[C@H]2[C@]1(C)CCC[C@@](C)(C(=O)OC)[C@H]1C[C@@H]3O the results were NCOA2 inhibitor 84.0*, COUP-TFII inh 94.5*, Gal4-VP16 ctr 70.9* and COUP-TFII conf 59.6*.
Screening O=C(CN1C(=O)c2ccccc2S1(=O)=O)c1ccc2c(c1)OCCCO2 returned Gli-Sufu block 95.9*, NCOA1 inh 92.9*, NCOA2 inhibitor 92.6*, LRH-1 inv ag 93.3*, SRC3 inh 92.9*, COUP-TFII inh 100.1*, Gal4-VP16 ctr 92.8* and COUP-TFII conf 108.8*.
Screening Brc1ccc(CSc2ccc3nnc(-c4cccnc4)n3n2)cc1 returned Gli-Sufu block 25.9, NCOA1 inh -13.1, NCOA2 inhibitor -8.4, LRH-1 inv ag 12.5, SRC3 inh -8.5 and COUP-TFII inh -43.0.
For CN[C@H]1C[C@H]2c3[nH]c4ccccc4c3CCN2C(=O)[C@H]1[C@H](C)O the results were NCOA1 inh -1.7, NCOA2 inhibitor -7.9, LRH-1 inv ag 10.4, SRC3 inh -17.2 and COUP-TFII inh -17.1.
For N=c1c(C(=O)NC2CCCC2)cc2c(=O)n3ccccc3nc2n1CC1CCCO1 (stereo not drawn) the results were Gli-Sufu block 4.0, NCOA1 inh 7.7, NCOA2 inhibitor -15.0, LRH-1 inv ag 8.8, SRC3 inh -3.6 and COUP-TFII inh -17.1.
Screening CCCCNc1cccc2c1S(=O)(=O)N[C@@H](Cc1ccccc1)CO2 returned NCOA2 inhibitor -7.4 and COUP-TFII inh 3.6.
`Cn1c(=O)cc(OCCCC(=O)Nc2cc(C(F)(F)F)ccn2)c2ccccc21` gave COUP-TFII inh 71.1*, Gal4-VP16 ctr 15.8* and COUP-TFII conf 27.8.
For CCN(CC)S(=O)(=O)c1cccc(C(=O)Nc2nc3cc4c(cc3s2)OCCO4)c1 the results were Gli-Sufu block -7.3, NCOA1 inh 5.8, NCOA2 inhibitor 16.4, LRH-1 inv ag 4.8, SRC3 inh 23.4, COUP-TFII inh 58.1*, Gal4-VP16 ctr -9.4 and COUP-TFII conf 32.4.
For CCN(CC(=O)NCc1cccs1)C(=O)/C=C/c1cccc(Br)c1 the results were Gli-Sufu block -2.3, NCOA1 inh -6.9, NCOA2 inhibitor 9.8, LRH-1 inv ag 0.6, SRC3 inh 25.5 and COUP-TFII inh -11.0.
CC1=CC(O)(c2ccccn2)P(=O)(c2ccccc2)C=C1C (stereo not drawn) was read as NCOA2 inhibitor -15.5 and COUP-TFII inh 2.0.
Screening O=C(Nc1ccc(Cl)cc1)c1ccc(CN2CCc3ccccc3C2)cc1 returned Gli-Sufu block -4.6, NCOA1 inh -21.2, NCOA2 inhibitor -15.7, LRH-1 inv ag 9.6, SRC3 inh -23.0, COUP-TFII inh 41.4*, Gal4-VP16 ctr -108.8 and COUP-TFII conf 11.8.
For CCCCCCCCN1C(=O)[C@@H](CC(=O)NCc2ccc(OC)c(OC)c2)C[C@@]2(C(=O)OC)C1=C[C@H](C(C)(C)C)O[C@@H]2C the results were NCOA2 inhibitor -7.3 and COUP-TFII inh -9.1.
Screening O=C(Nc1ccc(N2CCOCC2)nc1)c1ccc(C(F)(F)F)cc1 returned Gli-Sufu block 1.5, NCOA1 inh 7.6, NCOA2 inhibitor 23.5, LRH-1 inv ag 1.2, SRC3 inh 18.6, COUP-TFII inh 48.7*, Gal4-VP16 ctr 9.8 and COUP-TFII conf 34.7.
Screening Cc1ccc(-c2csc3ncnc(N4CCN(Cc5ccccc5)CC4)c23)cc1 returned Gli-Sufu block 12.9, NCOA1 inh 5.5, NCOA2 inhibitor 18.0, LRH-1 inv ag -17.1, SRC3 inh 9.8 and COUP-TFII inh -7.2.
For Cn1ccc2cc(S(=O)(=O)N3CCN(S(=O)(=O)c4c(F)cccc4F)CC3)ccc21 the results were COUP-TFII inh -0.4.
For CCOC(=O)N(C)[C@H]1C[C@H]2c3[nH]c4c(-c5ccc6c(c5)OCO6)cccc4c3CCN2C(=O)[C@H]1[C@H](C)O the results were NCOA2 inhibitor 25.1 and COUP-TFII inh -8.3.
`Cc1cc(=O)c2c(ccc3c(=O)cc(C)[nH]c32)[nH]1` gave NCOA2 inhibitor -13.9 and COUP-TFII inh -13.4.
CN1C(=O)[C@@]2(O[C@H]3c4ccccc4C=CN3C3=C2C(=O)CCC3)c2ccccc21 was read as NCOA2 inhibitor -6.0 and COUP-TFII inh -5.4.
CNC(=S)N/N=C/c1c(C(=O)OC)cnn1-c1ccc(F)cc1F was read as Gli-Sufu block 7.1, NCOA1 inh -2.3, NCOA2 inhibitor 14.6, LRH-1 inv ag 8.7, SRC3 inh 20.8 and COUP-TFII inh 36.0.
CC(C)(C)c1ccc(OCCC(=O)Nc2cccc(S(=O)(=O)NC3=NCCCCC3)c2)cc1 was read as Gli-Sufu block -1.8, NCOA1 inh 8.3, NCOA2 inhibitor 8.1, LRH-1 inv ag 19.7, SRC3 inh 10.1, COUP-TFII inh 40.1*, Gal4-VP16 ctr -2.5 and COUP-TFII conf 10.7.
Screening CCOCCCNC(=S)N1CCN(c2nc(-c3ccc(F)cc3)cs2)CC1 returned Gli-Sufu block 20.7, NCOA1 inh 14.5, NCOA2 inhibitor 23.2, LRH-1 inv ag 5.2, SRC3 inh 2.7, COUP-TFII inh 59.2*, Gal4-VP16 ctr -6.0 and COUP-TFII conf 41.5*.
CN1/C(=C\C(=O)COC(=O)c2ccc(O)cc2)C(C)(C)c2ccccc21 was read as Gli-Sufu block 10.4, NCOA1 inh -9.0, NCOA2 inhibitor -9.7, LRH-1 inv ag 7.5, SRC3 inh 9.2 and COUP-TFII inh 20.4.
Screening Cc1c(C(=O)NCc2ccc3c(c2)OCCO3)sc(=O)n1Cc1ccc(S(=O)(=O)N(C)C)cc1 returned NCOA1 inh 16.4, NCOA2 inhibitor -7.8, LRH-1 inv ag 25.8, SRC3 inh 17.8, COUP-TFII inh 45.0*, Gal4-VP16 ctr 5.1 and COUP-TFII conf 13.5.
Screening CC[n+]1c(/C=C/c2c[nH]c3ccccc23)ccc2cc(C)ccc21 returned Gli-Sufu block 89.8*, NCOA2 inhibitor -9.9, COUP-TFII inh 38.3*, Gal4-VP16 ctr 4.0 and COUP-TFII conf 51.9*.
Screening Cc1cc2nc(C3CCCN(C(=S)Nc4ccccc4)C3)[nH]c2cc1C (stereo not drawn) returned Gli-Sufu block 0.2, NCOA1 inh 7.9, NCOA2 inhibitor 20.9, LRH-1 inv ag 10.0, SRC3 inh 7.7, COUP-TFII inh 48.9*, Gal4-VP16 ctr -7.8 and COUP-TFII conf 9.1.
